Laboratory results: PubChem BioAssay (NCI)
About 83,000 compounds went through this panel and 20% of them were active in at least one assay; those are over-represented in the sample as a whole.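 Interpretation: 100, growth as untreated; towards 0, rising growth inhibition; 0, no net growth; 0 to -100, cell death. Compounds scoring below 10 were considered active.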 A number with no mark means an inactive call. The source made the active and inactive calls.

Assays:
Assay in all cases: NCI-60 one-dose screen, 48 h (100 = growth as untreated, 0 = no growth, -100 = all killed)
Settings in all cases: 10 µM
[1] = system: HCT-15 colon
[2] = system: HT29 colon
[3] = system: SNB-75 CNS
[4] = system: SNB-19 CNS
[5] = system: U251 CNS
[6] = system: PC-3 prostate
[7] = system: SK-MEL-5 melanoma
[8] = system: UACC-62 melanoma
[9] = system: SK-MEL-28 melanoma
[10] = system: LOX IMVI melanoma

Structure (SMILES) | growth [1] | growth [2] | growth [3] | growth [4] | growth [5] | growth [6] | growth [7] | growth [8] | growth [9] | growth [10]
CCC(CCNc1cc(OC)cc2cccnc12)CN1C(=O)c2ccccc2C1=O (stereo unspecified) | 93.1% | 105% | 84% | 103% | 102% | 89.2% | 105% | 97.5% | 117% | 
Oc1[nH]c2ccccc2c1/C=c1/cc2c(c(-c3ccc(C(F)(F)F)cc3)n1)=Nc1ccccc1-2 | 49.4% | 20.2% | 63.4% | 82.7% | 60.1% | 34.9% | 57.2% | 77% | 52.8% | 
O=[N+]([O-])c1ccc(S(=O)(=O)OCCCCOS(=O)(=O)c2ccc([N+](=O)[O-])cc2)cc1 | 114% | 107% | 92% | 112% | 104% | 98.4% | 100% | 99.8% | 99.1% | 
COC(=O)CCCCCCCCC(C)c1ccc(C(C)=O)cc1 (stereo unspecified) | 103% | 101% | 122% | 110% | 107% | 106% | 111% |  |  | 98.2%
COc1ccc(OC)c([N+](=O)[O-])c1C=O | 104% | 55.6% | 85.8% | 101% | 105% | 92.9% | 96.1% | 100% | 103% | 
COc1ccc2c(=O)cc(C(Cl)(Cl)Cl)oc2c1 | 5.59% (active) | -41.8% (active) | -78.3% (active) | 1.99% (active) | -0.183% (active) | -37% (active) | -91.9% (active) | -73.2% (active) | -82.7% (active) | 
COc1ccc(-c2[nH]ncc2-c2cc(OC)c(OC)c(OC)c2)cc1 | 10.3% | -16.6% (active) | 49.1% | 44.5% | 6.25% (active) | 11.8% | -22.1% (active) | 35.2% | 37.2% | 
Cc1ccc2oc(=O)cc(/C(=C3/C=CC=N3)c3ccc[nH]3)c2c1 | 5.43% (active) | -36.6% (active) | 8.89% (active) | 16.2% | -17.2% (active) | 8.12% (active) | -59.2% (active) | 11.8% | 27.7% | 
FC(F)(F)c1ccc(-c2cnc(Cl)nc2NC2CCCCCC2)cc1 | 75.7% | 19.1% | 49.9% | 31.2% | 5.17% (active) | 1.08% (active) | -8.26% (active) | 16.2% | 37.6% | 
O/N=C1\CCC2CCCCC2C1 (stereo unspecified) | 99.6% | 99.2% | 71% | 98.5% | 107% | 97.1% | 102% | 106% | 108% | 
CCCCCCCCCCSC(=N)N (tested in a mixture with another compound) | 12% | 3.13% (active) | 91.2% | 75.8% | 31.6% | 65.5% | 80.5% | 9.19% (active) | 72.1% | 48.9%
COc1ccc(C(C)=O)cc1N1C(=O)C2C(C1=O)C1(c3ccccc3)C(=O)C2(c2ccccc2)C(c2ccc(C)cc2)=C1c1ccc(C)cc1 (stereo unspecified) | 25.3% | 21.4% | 57.3% | 29.7% | 14.8% | 12.6% | -29.1% (active) | -70.9% (active) | 37.6% | 7.38% (active)
COc1ccccc1CNCCCN1C(=O)c2ccc3c4c(ccc(c24)C1=O)C(=O)N(CCCNCCNCCCN)C3=O | 90% | 6.6% (active) | 28.4% | 10.3% | -1.05% (active) | 42.1% | -31.7% (active) | 23.5% | 25.4% | 
O=C(COc1ccc(Cl)cc1Cl)Oc1coc(CSc2nc3ccccc3s2)cc1=O | 103% | 114% | 112% | 103% | 97.3% | 106% | -78% (active) | 70.5% | 131% | 
COc1ccc(-c2nnc(COc3ccc(NC(=O)Nc4cccc(C(F)(F)F)c4)cc3F)o2)cc1 | 46.1% | 66.8% | 79.6% | 47.7% | 48.1% | 46.5% | 78.8% | 17.1% | 73.4% | 
Cc1ccc(S(=O)(=O)Nc2cccc3[nH]c(C(F)(F)F)nc23)cc1 | 28.3% | 4.99% (active) | -4.83% (active) | 39.2% | 29.8% | 17.2% | 7.01% (active) | 36.9% | 38.4% | 
O=[N+]([O-])C1CC2C=CC1C2 (stereo unspecified) | 100% | 99% | 93.1% | 109% | 101% | 96.9% | 106% | 103% | 110% | 95.6%
COc1ccc(C2C=C(c3ccc(Cl)c(Cl)c3)N=C3SC(C)=CN32)cc1 (stereo unspecified) | 85.5% | 71.1% | 89.8% | 96.6% | 84.2% | 90.5% | 93.6% | 92.1% | 104% | 83.4%
COc1cc(-c2nc3ccccc3[nH]2)ccc1OCC(=O)N=Nc1c(O)[nH]c2ccccc12 | 99.4% | 91.5% | 98.1% | 98.4% | 32.1% | 64% | 68.9% | 94.9% | 101% | 
CCCCCCCCCCCCc1ccc(C(=O)/C=C/C(=O)O)cc1 | -19.4% (active) | 27.8% | 74.5% | 94.4% | 80.1% | 82.9% | 92.1% | -16.8% (active) | 26.4% | 
COc1cccc(-c2nnc(COc3ccc(-c4nc5ccccc5[nH]4)cc3OC)o2)c1 | 78.3% | 96.1% | 109% | 98.1% | 97% | 97.7% | 67.4% | 95.1% | 98.1% | 
CCc1nn2c(-c3ccccc3)c(-c3cc(OC)c(OC)c(OC)c3)nc2s1 | 72.9% | 74.5% | 45.9% | 85.3% | 98.8% | 71.4% | 71.9% | 71.8% | 29.5% | 88.2%
Cn1c([N+](=O)[O-])cnc1C=C1C(=O)c2ccccc2C1=O | 23.2% | 56.1% | 51% | 85.1% | 57.2% | 60.1% | 42.6% | 17.5% | 39.2% | 
CCCCn1c(=O)[nH]c2c(c1=O)C(c1ccc(Cl)cc1)c1c([nH]c(=O)n(CCCC)c1=O)N2 | 95.6% | 97.2% | 91.7% | 99.5% | 94% | 93.4% | 102% | 98.2% | 102% | 94.9%
C(=C\c1nc2ccccc2s1)/c1ccc(N2CCOCC2)s1 | 48.3% | 45.1% | 99.6% | 95.2% | 67.6% | 53.4% | 61.1% | 30.8% | 113% | 56.8%
O=c1[nH]c(=O)n(C2C[C@@H](O)[C@@H](CO)O2)cc1F (stereo partly specified) | 39% | 27.2% | 20.3% | 41.6% | 34.2% | 44% | -69% (active) | 13.9% | 37.9% | 
CCOC(=O)C1=C(Nc2ccc(OC)cc2)C(N)=NC1=N | 22% | 11.7% | 51.9% | 66.8% | 51.7% | 40.5% | 21.5% | 30.4% | 67.3% | 
O=c1ccc2nc(-c3ccccc3)nn(-c3ccccc3)c-2c1 | -75.9% (active) | -53.5% (active) | 93.3% | 78% | 66.2% | 43.5% | 19.8% |  | 26.4% | -51.9% (active)
Oc1ccccc1-c1nnc(Cn2c(Cc3cccc4ccccc34)nc3ccccc32)o1 | 94% | 102% | 88.8% |  | 99.2% | 89.5% | 96.3% | 88.7% |  | 89.3%
